Results filed as inconclusive are left out. Entries that show only a call come without a potency. Activity calls are given as the source filed them. Unless noted, the call rests on the fitted dose curve; in most records, active means well fitted curve in the direction sought with a large enough effect; inconclusive means small, poorly fitted or top-dose-only effect, or another doubt; inactive means no such curve, though single readings can be large; an effect the other way counts as inactive or inconclusive.
Assays:
[1] = Inducers of the Endoplasmic Reticulum Stress Response (ERSR) in human glioma: Validation (AID 504836)
How it was run: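 ERSR induction read as luciferase luminescence (Bright-Glo, 10 min at room temperature) in stably transfected human U87-MG glioma cells exposed to compounds for 16 h, using GRP78 as sensor.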

[2] = biological target: DNA dC->dU-editing enzyme APOBEC-3G (Homo sapiens) (UniProt Q9HC16); assay: qHTS for inhibitors of Vif-A3G interactions: Validation (AID 588379)
How it was run: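 HeLa cells stably expressing Vif and A3G-eYFP, 700 cells/well, incubated overnight at 37 deg C, then exposed to compound overnight at 37 deg C. Inhibition of Vif-mediated degradation read as increased yellow fluorescence (Ex 488/Em 500-530) by laser-scanning cytometry.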

[3] = biological target: Estrogen receptor (Homo sapiens) (UniProt P03372); assay: qHTS assay for small molecule antagonists of estrogen receptor alpha signaling (AID 588513; active means well fitted curve in the direction sought with a large enough effect in the signal ratio, with a control signal flat, not every such curve was filed as active; the % refers to the signal ratio)
How it was run: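 Antagonist mode: inhibition of 0.5 nM 17-beta-estradiol-driven beta-lactamase reporter in HEK 293 ER-alpha-UAS-bla cells, 18 h at 37C, CCF4 readout after 2 h at RT. Normalised to estradiol and DMSO; titration fitted to Hill.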

[4] = biological target: Estrogen receptor (Homo sapiens) (UniProt P03372); assay: qHTS assay for small molecule agonists of estrogen receptor alpha signaling (AID 588514; calls by dose curve; further: nearly all actives have a fitted effect of over 70% in size)
How it was run: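 ER-alpha-UAS-bla GripTite HEK 293 cells in medium with 2% charcoal/dextran-treated FBS were treated with compound titrations at 37 C for 18 hrs; beta-lactamase reporter read by CCF4 fluorescence after 2 hrs at RT.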

[5] = biological target: Androgen receptor (Homo sapiens) (UniProt P10275); assay: qHTS assay for small molecule agonists of androgen receptor signaling (AID 588515; active means well fitted curve in the direction sought with a large enough effect in the signal ratio, with a control signal flat; the % refers to the signal ratio); details: AR-UAS-bla HEK293, beta-lactamase ratio, agonist 16 h; stronger effect = higher value
How it was run: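 EC50 and efficacy came from Hill fits of titrations (up to 92 uM) normalized to 30 nM R1881 as 100% and DMSO as 0%. Compound exposure was 16 h at 37 C on AR-UAS-bla HEK293 cells, with a 405/460/530 nm CCF4 fluorescence read.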

[6] = biological target: Androgen receptor (Homo sapiens) (UniProt P10275); assay: qHTS assay for small molecule antagonists of androgen receptor signaling (AID 588516; active means well fitted curve in the direction sought with a large enough effect in the signal ratio, with a control signal flat, not every such curve was filed as active; the % refers to the signal ratio)
How it was run: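 Antagonist mode: inhibition of R1881-stimulated (10 nM final) bla reporter in GeneBLAzer AR HEK 293 cells, 16 h at 37C, compounds titrated. IC50 and efficacy from Hill-equation fits of 405/460–530 nm FRET ratios.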

[7] = qHTS assay for small molecule antagonists of peroxisome proliferator-activated receptor delta signaling (AID 588535; active means well fitted inhibition curve with a large enough effect in the signal ratio, with a control signal flat, not every such curve was filed as active; the % refers to the signal ratio;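 on max response: cells co-treated with a PPAR-delta agonist as stimulator during compound exposure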); details: HEK293T PPARd-UAS-bla, beta-lactamase FRET ratio, 18 h; 460 nm channel
How it was run: (§1)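 Cell-based beta-lactamase assay in antagonist mode: 4000 HEK293T PPAR-delta-UAS-bla cells per well, 5 hr preincubation then 18 hr compound incubation at 37 C. IC50 obtained by Hill equation fitting.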

[8] = biological target: Peroxisome proliferator-activated receptor delta (Homo sapiens) (UniProt Q03181); assay: as above
How it was run: as §1

[9] = biological target: Peroxisome proliferator-activated receptor gamma (Homo sapiens) (UniProt P37231); assay: qHTS assay for small molecule agonists of peroxisome proliferator-activated receptor gamma signaling (AID 588536; active means well fitted curve in the direction sought with a large enough effect in the signal ratio, with a control signal flat, not every such curve was filed as active; the % refers to the signal ratio)
How it was run: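 HEK293 UAS-bla reporter line, 1% charcoal/dextran FBS; titration, 16 h, 37 C; CCF4 loading 2 h RT; fluorescence 460/530 nm. Normalized to rosiglitazone 2 uM = 100%, DMSO = 0%.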

[10] = biological target: Vitamin D3 receptor (Homo sapiens) (UniProt P11473); assay: qHTS assay for small molecule agonists of vitamin D receptor signaling (AID 588543; calls by dose curve)
How it was run: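 Agonist-mode beta-lactamase reporter: HEK293T VDR-UAS-bla cells in charcoal-stripped 2% FBS, compound series 16 h 37 C, CCF4 2 h RT. EC50 from Hill fit, scaled against DMSO and 50 nM calcitriol control.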

[11] = biological target: Bile acid receptor (Homo sapiens) (UniProt Q96RI1); assay: qHTS assay for small molecule antagonists of farnesoid X receptor signaling (AID 588526; calls by dose curve; further: potency means the concentration at half of the fitted maximal effect)
How it was run: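 Beta-lactamase reporter antagonist mode: HEK293T FXR-UAS-bla cells, titrated compound, CDCA stimulation, 16 h 37 C, CCF4 dye 2 h RT. Data normalized to CDCA 50 uM and DMSO; Hill-fit IC50.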

[12] = biological target: Peroxisome proliferator-activated receptor gamma (Homo sapiens) (UniProt P37231); assay: qHTS assay for small molecule antagonists of peroxisome proliferator-activated receptor gamma signaling (AID 588537; active means well fitted inhibition curve with a large enough effect in the signal ratio, with a control signal flat, not every such curve was filed as active; the % refers to the signal ratio;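 further: reporter cells co-stimulated with 50 nM rosiglitazone agonist during compound treatment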)
How it was run: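 Inhibitors of agonist-stimulated UAS-bla reporter activity were sought in HEK293 cells; rosiglitazone (50 nM) defined full signal and DMSO baseline. Curves fitted to Hill model gave IC50 and efficacy.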

Sequence of Estrogen receptor (Homo sapiens) (P03372 whole entry, looked up): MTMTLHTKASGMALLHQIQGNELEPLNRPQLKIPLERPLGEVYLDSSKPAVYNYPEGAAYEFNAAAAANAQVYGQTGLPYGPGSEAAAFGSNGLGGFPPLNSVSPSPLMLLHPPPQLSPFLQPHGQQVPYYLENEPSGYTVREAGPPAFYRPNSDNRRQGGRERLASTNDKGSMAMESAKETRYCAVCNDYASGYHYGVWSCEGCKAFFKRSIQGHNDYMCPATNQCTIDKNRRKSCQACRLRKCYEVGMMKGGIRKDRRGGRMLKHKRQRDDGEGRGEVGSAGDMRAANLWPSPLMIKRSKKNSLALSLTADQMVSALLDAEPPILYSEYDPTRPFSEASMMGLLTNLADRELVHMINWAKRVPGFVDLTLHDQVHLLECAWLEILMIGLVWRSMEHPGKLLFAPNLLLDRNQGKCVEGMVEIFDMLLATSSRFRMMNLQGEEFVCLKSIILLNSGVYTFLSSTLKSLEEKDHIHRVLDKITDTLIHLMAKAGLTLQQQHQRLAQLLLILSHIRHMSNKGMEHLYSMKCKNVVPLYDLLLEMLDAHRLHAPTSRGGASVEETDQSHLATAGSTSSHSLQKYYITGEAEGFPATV
Sequence of Bile acid receptor (Homo sapiens) (Q96RI1 whole entry, looked up): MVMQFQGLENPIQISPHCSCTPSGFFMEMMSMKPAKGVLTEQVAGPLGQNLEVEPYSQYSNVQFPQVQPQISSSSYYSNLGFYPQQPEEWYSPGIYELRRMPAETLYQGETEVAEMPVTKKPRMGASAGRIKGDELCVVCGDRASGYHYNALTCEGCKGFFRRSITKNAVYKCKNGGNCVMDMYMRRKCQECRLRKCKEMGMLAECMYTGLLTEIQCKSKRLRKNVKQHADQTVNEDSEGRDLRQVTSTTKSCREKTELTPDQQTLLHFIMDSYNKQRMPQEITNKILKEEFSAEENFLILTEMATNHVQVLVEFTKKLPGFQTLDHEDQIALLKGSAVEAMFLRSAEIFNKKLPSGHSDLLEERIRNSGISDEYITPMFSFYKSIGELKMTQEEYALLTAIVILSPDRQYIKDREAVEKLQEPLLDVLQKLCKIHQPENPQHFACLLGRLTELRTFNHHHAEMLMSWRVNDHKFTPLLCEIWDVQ
Sequence of Peroxisome proliferator-activated receptor gamma (Homo sapiens) (P37231 whole entry, looked up): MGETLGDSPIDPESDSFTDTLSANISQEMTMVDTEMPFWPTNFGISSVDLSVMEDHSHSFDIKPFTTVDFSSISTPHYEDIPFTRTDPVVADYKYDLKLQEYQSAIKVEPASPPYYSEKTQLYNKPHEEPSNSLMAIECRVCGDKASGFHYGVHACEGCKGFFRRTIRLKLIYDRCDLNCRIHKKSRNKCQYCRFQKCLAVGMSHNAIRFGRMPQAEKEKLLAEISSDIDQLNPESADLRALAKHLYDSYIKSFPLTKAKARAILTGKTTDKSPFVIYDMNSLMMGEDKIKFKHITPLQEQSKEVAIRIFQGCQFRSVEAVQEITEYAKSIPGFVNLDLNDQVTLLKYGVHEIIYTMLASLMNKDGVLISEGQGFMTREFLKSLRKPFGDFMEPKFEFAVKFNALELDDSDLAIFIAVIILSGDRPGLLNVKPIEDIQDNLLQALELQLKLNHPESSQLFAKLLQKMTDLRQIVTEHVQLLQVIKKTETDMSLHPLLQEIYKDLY
Sequence of Vitamin D3 receptor (Homo sapiens) (P11473 whole entry, looked up): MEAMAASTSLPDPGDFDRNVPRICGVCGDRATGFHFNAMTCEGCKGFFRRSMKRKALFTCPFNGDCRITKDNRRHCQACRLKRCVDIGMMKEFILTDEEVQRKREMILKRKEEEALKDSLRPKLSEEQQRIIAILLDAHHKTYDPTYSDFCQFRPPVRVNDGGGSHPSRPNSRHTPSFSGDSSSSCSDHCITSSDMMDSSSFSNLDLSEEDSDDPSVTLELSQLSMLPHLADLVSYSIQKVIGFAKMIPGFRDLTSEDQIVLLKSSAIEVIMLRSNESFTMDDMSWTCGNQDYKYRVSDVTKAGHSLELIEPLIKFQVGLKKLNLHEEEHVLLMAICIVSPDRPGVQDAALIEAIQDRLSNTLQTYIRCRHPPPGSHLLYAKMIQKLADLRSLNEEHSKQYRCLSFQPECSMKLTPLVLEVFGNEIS
Sequence of Androgen receptor (Homo sapiens) (P10275 whole entry, looked up): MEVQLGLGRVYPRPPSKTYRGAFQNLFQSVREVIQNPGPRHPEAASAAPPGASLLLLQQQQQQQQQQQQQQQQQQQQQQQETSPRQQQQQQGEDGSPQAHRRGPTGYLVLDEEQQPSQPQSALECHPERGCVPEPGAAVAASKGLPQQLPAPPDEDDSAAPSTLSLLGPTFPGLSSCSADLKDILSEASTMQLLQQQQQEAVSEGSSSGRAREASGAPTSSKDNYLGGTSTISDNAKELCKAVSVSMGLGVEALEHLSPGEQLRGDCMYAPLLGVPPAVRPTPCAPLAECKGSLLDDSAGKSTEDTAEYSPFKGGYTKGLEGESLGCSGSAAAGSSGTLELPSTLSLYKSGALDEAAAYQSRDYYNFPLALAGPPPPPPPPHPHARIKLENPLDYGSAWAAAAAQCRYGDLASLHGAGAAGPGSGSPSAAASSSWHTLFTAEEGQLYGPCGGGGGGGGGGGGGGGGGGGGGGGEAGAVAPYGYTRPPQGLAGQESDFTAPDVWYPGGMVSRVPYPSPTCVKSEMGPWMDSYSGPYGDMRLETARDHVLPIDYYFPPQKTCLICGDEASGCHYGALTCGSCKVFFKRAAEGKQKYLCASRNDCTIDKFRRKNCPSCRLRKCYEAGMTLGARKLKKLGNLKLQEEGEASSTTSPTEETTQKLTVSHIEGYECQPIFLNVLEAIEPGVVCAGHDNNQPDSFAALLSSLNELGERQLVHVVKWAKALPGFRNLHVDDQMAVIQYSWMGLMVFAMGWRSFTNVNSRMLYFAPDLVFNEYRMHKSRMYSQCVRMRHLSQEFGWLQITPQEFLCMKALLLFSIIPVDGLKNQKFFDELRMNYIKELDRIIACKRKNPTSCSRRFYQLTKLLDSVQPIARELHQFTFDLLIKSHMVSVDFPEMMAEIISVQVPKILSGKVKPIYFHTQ
Sequence of DNA dC->dU-editing enzyme APOBEC-3G (Homo sapiens) (Q9HC16 whole entry, looked up): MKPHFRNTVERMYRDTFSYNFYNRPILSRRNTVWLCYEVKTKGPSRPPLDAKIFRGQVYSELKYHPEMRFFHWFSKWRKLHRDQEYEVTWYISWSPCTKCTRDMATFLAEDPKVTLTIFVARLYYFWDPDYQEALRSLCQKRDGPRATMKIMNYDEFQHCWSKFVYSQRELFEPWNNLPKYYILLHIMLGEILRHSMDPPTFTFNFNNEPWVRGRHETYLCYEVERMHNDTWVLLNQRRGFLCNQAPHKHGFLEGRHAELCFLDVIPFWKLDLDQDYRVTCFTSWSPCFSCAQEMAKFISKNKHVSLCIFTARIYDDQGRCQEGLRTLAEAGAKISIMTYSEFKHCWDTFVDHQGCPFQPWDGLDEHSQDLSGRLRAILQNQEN
Sequence of Peroxisome proliferator-activated receptor delta (Homo sapiens) (Q03181 whole entry, looked up): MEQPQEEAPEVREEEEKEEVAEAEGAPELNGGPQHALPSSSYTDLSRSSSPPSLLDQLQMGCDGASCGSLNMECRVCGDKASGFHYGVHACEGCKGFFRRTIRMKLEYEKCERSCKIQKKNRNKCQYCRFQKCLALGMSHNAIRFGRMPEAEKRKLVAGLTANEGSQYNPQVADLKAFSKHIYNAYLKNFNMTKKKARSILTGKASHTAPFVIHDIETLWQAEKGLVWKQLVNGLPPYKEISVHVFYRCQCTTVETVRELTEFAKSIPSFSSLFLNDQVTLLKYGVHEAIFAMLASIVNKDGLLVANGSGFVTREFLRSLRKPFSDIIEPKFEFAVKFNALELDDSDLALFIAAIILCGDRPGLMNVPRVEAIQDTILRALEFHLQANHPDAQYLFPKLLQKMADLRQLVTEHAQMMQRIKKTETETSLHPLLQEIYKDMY

In the case of `CCN(CC)CC#CCOC(=O)C(O)(c1ccccc1)C1CCCCC1` (stereo not drawn), the outcome [1] is reported as “inactive”.

In the case of `Nc1ccc(S(=O)(=O)Nc2ccnn2-c2ccccc2)cc1`, the outcome [1] is reported as “inactive”.

In the case of `CN1C(C(=O)Nc2ccccn2)=C(O)c2ccccc2S1(=O)=O`, the outcome [1] is reported as “inactive”.

In the case of `Cc1scc2c1N(C(=O)CN1CCN(C)CC1)c1ccccc1NC2=O`, the outcome [1] is reported as “inactive”.

For `CC1COc2c(N3CCN(C)CC3)c(F)cc3c(=O)c(C(=O)O)cn1c23` (stereo not drawn), the outcome [1] was “inactive”.

In the case of `CCO/C([O-])=N/c1c[n+](N2CCOCC2)no1`, the outcome [1] is reported as “inactive”.

In the case of `CCN(CC)CCNC(=O)c1cc(S(C)(=O)=O)ccc1OC`, the outcome [1] is reported as “inactive”.

With `N[C@@H](COP(=O)(O)O)C(=O)O` the outcome [1] was “inactive”.

With `Clc1cccc(Cl)c1NC1=NCCN1` the outcome [1] was “inactive”.

With `CCN(CC)CCNC(=O)c1ccc(N)cc1` the outcome [1] was “inactive”.

With `OCCN1CCN(CC/C=C2/c3ccccc3Sc3ccc(C(F)(F)F)cc32)CC1` the outcome [1] was “inactive”.

With `CC(C)(C)NC[C@H](O)COc1nsnc1N1CCOCC1` the outcome [1] was “inactive”.

With `CCN(Cc1ccncc1)C(=O)C(CO)c1ccccc1` (stereo not drawn) the outcome [1] was “inactive”.

For `FC(F)(F)c1ccccc1-n1ccnc1`, the outcome [1] was “inactive”.

In the case of `COC(=O)[C@@H]1[C@H]2C[C@H]3c4[nH]c5ccccc5c4CCN3C[C@@H]2CC[C@@H]1O`, the outcome [1] is reported as “inactive”.

In the case of `CCN1CCCC1CNC(=O)c1cc(S(=O)(=O)CC)c(N)cc1OC` (stereo not drawn), the outcome [1] is reported as “inactive”.

In the case of `CCN(CC)CCOC(=O)c1ccc(N)cc1`, the outcome [1] is reported as “inactive”.

In the case of `CCOC(=O)C1=C(C)NC(C)=C(C(=O)OC)C1c1cccc([N+](=O)[O-])c1` (stereo not drawn), the outcome [1] is reported as “inactive”.

In the case of `NC(Cc1ccc(Cl)cc1)C(=O)O` (stereo not drawn), the outcome [1] is reported as “inactive”.

In the case of `CC(C)NCC(O)c1cc(O)cc(O)c1` (stereo not drawn), the outcome [1] is reported as “inactive”.

For `C=CC(N)CCC(=O)O` (stereo not drawn), the outcome [1] was “inactive”.

In the case of `Cc1nc2ccccn2c(=O)c1CCN1CCC(C(=O)c2ccc(F)cc2)CC1`, the outcome [1] is reported as “inactive”.

With `Nc1nc2ccc(OC(F)(F)F)cc2s1` the outcome [1] was “inactive”.

With `NC/C=C/C(=O)O` the outcome [1] was “inactive”.

In the case of `CCOC(=O)c1cnc2c(cnn2CC)c1NN=C(C)C`, the outcome [1] is reported as “inactive”.

For `c1ccc2c(c1)CCCC2C1=NCCN1` (stereo not drawn), the outcome [1] was “inactive”.

In the case of `O=C1NCC2(CCN(CCc3ccccc3)CC2)O1`, the outcome [1] is reported as “inactive”.

For `CNCCCC12CCC(c3ccccc31)c1ccccc12`, the outcome [1] was “inactive”.

In the case of `COCCOC(=O)C1=C(C)NC(C)=C(C(=O)OC(C)C)C1c1cccc([N+](=O)[O-])c1` (stereo not drawn), the outcome [1] is reported as “inactive”.

For `CCn1nc(C(=O)O)c(=O)c2cc3c(cc21)OCO3`, the outcome [1] was “inactive”.

In the case of `CO[C@@]1(NC(=O)CSCC#N)C(=O)N2C(C(=O)O)=C(CSc3nnnn3C)CS[C@@H]21`, the outcome [1] is reported as “inactive”.

For `Cc1nc2c([nH]1)c(=O)n(C)c(=O)n2Cc1ccco1`, the outcome [1] was “inactive”.

For `CN1CCN(CC(=O)N2c3ccccc3C(=O)Nc3cccnc32)CC1`, the outcome [1] was “inactive”.

With `Cc1ccc(Cl)c(Nc2ccccc2C(=O)O)c1Cl` the outcome [1] was “inactive”.

With `Cc1ncsc1CCCl` the outcome [2] was “inactive”.

For `O=c1[nH]oc2c1CCNC2`, the outcome [2] was “inactive”.

In the case of `CC(C)c1cccc(C(C)C)c1O`, the outcome [3] is reported as “inactive”, the Potency [4] is reported as “inactive” and the activation [5] is reported as -6.9% (inactive). For the same molecule, the outcome [6] was “inactive”, the max response [7] was -11.4% and the outcome [8] was “inactive”. For the same molecule, the outcome [9] was “inactive” and the outcome [10] was “inactive”.

For `O=C(O)CCCc1ccc(N(CCCl)CCCl)cc1`, the outcome [3] was “inactive”, the Potency [4] was “inactive” and the Potency [11] was “inactive”. For the same molecule, the max response [7] was 26.1%, the outcome [8] was “inactive” and the outcome [9] was “inactive”. For the same molecule, the outcome [12] was “inactive” and the outcome [10] was “inactive”.

In the case of `CC(=O)N1CCN(c2ccc(OC[C@H]3CO[C@](Cn4ccnc4)(c4ccc(Cl)cc4Cl)O3)cc2)CC1`, the Potency [11] is reported as 44.7 µM (active).

From PubChem BioAssay (NCATS)
